Each structure is given as a SMILES string. About 250 (12%) of roughly 2,000 compounds were called active. No stated cut-off is given here; in the data, active means hERG blockade below about -20% or above about 20%; inactive means in between. What follows is part of a selection rich in actives, with near analogues and random picks from the rest.

For this test, the target named is Voltage-gated inwardly rectifying potassium channel KCNH2 (Homo sapiens) (UniProt Q12809). Nature of the test: KCNH2 potassium channel function modulators, cell-based (AID 376).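 Further: 0% = buffer alone and 100% = reference blocker.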 To be noted: hERG-expressing cells, channel activity single-concentration screen; concentration not given here.
Chain of Voltage-gated inwardly rectifying potassium channel KCNH2 (Homo sapiens) (Q12809 whole entry, looked up): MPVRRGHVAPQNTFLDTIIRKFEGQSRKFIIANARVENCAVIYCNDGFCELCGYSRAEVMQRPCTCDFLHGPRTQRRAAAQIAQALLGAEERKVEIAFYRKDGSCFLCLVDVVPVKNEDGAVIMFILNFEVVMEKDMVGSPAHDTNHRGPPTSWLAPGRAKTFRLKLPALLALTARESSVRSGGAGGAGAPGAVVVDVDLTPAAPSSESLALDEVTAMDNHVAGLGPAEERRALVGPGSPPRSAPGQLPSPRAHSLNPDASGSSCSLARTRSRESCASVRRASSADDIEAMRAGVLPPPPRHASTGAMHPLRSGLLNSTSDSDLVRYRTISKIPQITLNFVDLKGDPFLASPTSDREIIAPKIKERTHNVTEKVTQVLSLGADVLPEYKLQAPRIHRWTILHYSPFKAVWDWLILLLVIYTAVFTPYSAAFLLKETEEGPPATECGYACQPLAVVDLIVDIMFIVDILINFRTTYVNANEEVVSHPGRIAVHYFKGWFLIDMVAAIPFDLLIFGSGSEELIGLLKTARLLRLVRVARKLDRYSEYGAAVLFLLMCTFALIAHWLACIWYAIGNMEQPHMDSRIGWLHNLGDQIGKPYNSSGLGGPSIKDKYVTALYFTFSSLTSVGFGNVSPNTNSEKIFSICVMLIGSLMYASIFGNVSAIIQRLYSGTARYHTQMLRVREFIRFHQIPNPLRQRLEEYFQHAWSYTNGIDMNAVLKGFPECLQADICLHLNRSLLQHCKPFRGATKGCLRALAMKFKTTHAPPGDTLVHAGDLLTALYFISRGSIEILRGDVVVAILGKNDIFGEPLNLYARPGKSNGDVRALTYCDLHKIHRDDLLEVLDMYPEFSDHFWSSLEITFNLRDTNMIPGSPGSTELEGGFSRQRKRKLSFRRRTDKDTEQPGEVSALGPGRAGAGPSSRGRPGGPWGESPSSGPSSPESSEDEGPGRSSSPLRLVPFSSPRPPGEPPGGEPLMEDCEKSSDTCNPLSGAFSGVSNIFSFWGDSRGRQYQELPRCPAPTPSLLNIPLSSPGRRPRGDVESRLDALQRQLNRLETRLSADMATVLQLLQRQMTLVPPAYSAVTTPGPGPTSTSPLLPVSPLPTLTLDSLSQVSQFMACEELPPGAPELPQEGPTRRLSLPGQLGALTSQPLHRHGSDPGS
Regarding `O=C(O)CSc1ccc(N=C=S)cc1`, the hERG blockade was 3.98% (inactive).

Turning to `Clc1ccccc1C(Nc1cnccn1)Nc1cnccn1`, the hERG blockade was 21.5% (active).

`COc1cc2c3cc1Oc1c(OC)c(OC)cc4c1C(Cc1ccc(O)c(c1)Oc1ccc(cc1)CC3N(C)CC2)CN(C)C4` (configuration not stated): the hERG blockade was 37.9% (active).

Regarding `C[N+](C)(N)CCC[N+](C)(C)N`, the hERG blockade was -2.4% (inactive).

`CN(C)CCCN1CCC2(CCC(C(C)(C)C)CC2)CC1`: the hERG blockade is 11.2% (inactive).

`O=C(Nc1ccc(-c2cn3ccccc3n2)cc1)c1cc(Br)ccc1O`: the hERG blockade is 6.36% (inactive).

Turning to `OCC1OC(n2cnc3c(C=C(O)c4ccccc4)ncnc32)C(O)C1O` (configuration not stated), the hERG blockade is 9.21% (inactive).

For `O=C(CC(C(=O)O)N1CCOCC1)c1ccccc1` (configuration not stated), the hERG blockade is 7.79% (inactive).

Consider `Clc1ccc2c(c1)N(CCCN1CCCC13CCCCC3)c1ccccc1S2`, for which the hERG blockade was 4.63% (inactive).

Turning to `O=C(O)Cc1c[nH]c2ccc(F)cc12`, the hERG blockade was -3.11% (inactive).

Take `Nc1nc(SCc2ccccc2)c2ncn(Cc3ccccc3)c2n1`: the hERG blockade is -3.09% (inactive).

`O=C1CSC(=S)N1N=Cc1ccc(Cl)c([N+](=O)[O-])c1`: the hERG blockade was 8.8% (inactive).

With `S=C(Nc1ccc2cn[nH]c2c1)Nc1ccc2cn[nH]c2c1`, the hERG blockade was -19.3% (inactive).

On to `O=C(O)CNc1ccc(C(=O)O)cc1`, for which the hERG blockade is 1.76% (inactive).

With `CCC12CCCN3CCc4c(n(c5ccccc45)C(=O)C1)C32` (configuration not stated), the hERG blockade is 37.7% (active).

`COc1ccc(CSC2=C(C#N)C(=O)NC3(CCCCC3)S2)cc1`: the hERG blockade was -27.9% (active).

Take `CC(CCCC1SCC2NC(=O)NC21)C(=O)O` (configuration not stated): the hERG blockade was 6.78% (inactive).

As to `c1ccc(CN2CCC3(CC2)SSC2(CCN(Cc4ccccc4)CC2)SS3)cc1`, the hERG blockade is 1.07% (inactive).

For the compound `COc1cc(NCCC2CCCCN2)c2ncccc2c1` (configuration not stated), the hERG blockade was 7.01% (inactive).

For the compound `Nc1nc(-c2ccccc2)c(-c2ccccc2)c(-c2nc(N)nc(-c3ccccc3)c2-c2ccccc2)n1`, the hERG blockade is 1.5% (inactive).

Turning to `COc1ccc2cc(C(=O)CCC(=O)O)ccc2c1`, the hERG blockade was -0.161% (inactive).

Consider `C=CCNS(=O)(=O)c1ncnc2nc[nH]c12`, for which the hERG blockade is -2.53% (inactive).

Regarding `CNCC(Cl)=NS(=O)(=O)c1ccc(C)cc1`, the hERG blockade was 2.08% (inactive).

Turning to `O=S(=O)(O)c1ccc2c(N=Nc3c(O)ccc4ccccc34)cccc2c1`, the hERG blockade was 49.9% (active).

In the case of `Nc1ncnc2c1ncn2C1OC(CO)C(O)C1N` (configuration not stated), the hERG blockade is 13.4% (inactive).

With `NCC(O)CSCc1ccc(Cl)cc1` (configuration not stated), the hERG blockade is -14.3% (inactive).

With `CC(C)NCCC(O)c1cc2ccccc2o1` (configuration not stated), the hERG blockade is 7.89% (inactive).

Turning to `Nc1ncnc2nn(C3OC(CO)C(O)C3O)nc12` (configuration not stated), the hERG blockade was 13.3% (inactive).

Turning to `COc1cc(C)cc2c(-c3c(O)cc(O)c4c3CC(C)NC4C)cc(-c3cc(-c4c(O)cc(O)c5c4CC(C)NC5C)c4cc(C)cc(OC)c4c3O)c(O)c12` (configuration not stated), the hERG blockade is 22.2% (active).

As to `O=C(O)CC(Cc1ccccc1)C(=O)O` (configuration not stated), the hERG blockade is 6.37% (inactive).

`CN(C)CCCn1c2ccccc2c2cnccc21`: the hERG blockade was 90.4% (active).

For the compound `NC(N)=NC(N)=Nc1ccc(S(=O)(=O)O)cc1`, the hERG blockade is -3.84% (inactive).

In the case of `OCCCNCc1ccncc1`, the hERG blockade is -7.86% (inactive).

As to `O=C(CC1(O)CCCCC1)OC1CCCC1`, the hERG blockade is -2.11% (inactive).

As for `CCCCSCc1nc2nc(Cl)c(Cl)nc2[nH]1`, the hERG blockade was -33.6% (active).

For the compound `O=C(O)c1ccc(NS(=O)(=O)Cc2ccccc2)cc1`, the hERG blockade was 7.65% (inactive).

For `C[N+]1(CCN=C=NC2CCCCC2)CCOCC1`, the hERG blockade was 4.24% (inactive).

As to `NC(=O)NN=C1CCC(O)CC1CC(=O)O` (configuration not stated), the hERG blockade was 0.91% (inactive).

On to `COc1ccc(C(Nc2ncccn2)c2cc3c(cc2O)OCO3)cc1` (configuration not stated), for which the hERG blockade is -20.2% (active).

Take `Clc1ccc(CN2CCCN(Cc3ccc(Cl)cc3)C2c2cc3ccccc3c3ccccc23)cc1`: the hERG blockade was -5.92% (inactive).

As to `O=C(O)CCc1c2ccc(=O)c(O)c-2oc2c(O)c(O)ccc12`, the hERG blockade is 6.94% (inactive).

In the case of `O=S(=O)(O)c1ccc2c(N=Nc3cccc4ccccc34)c(O)c(S(=O)(=O)O)cc2c1`, the hERG blockade is 8.62% (inactive).

On to `O=C(O)CC(Cc1ccccc1Cl)C(=O)O` (configuration not stated), for which the hERG blockade was 9.3% (inactive).

As to `CCCS(=O)(=O)O`, the hERG blockade is -0.642% (inactive).

Regarding `c1ccc2c(c1)c1ccccc1n2Cn1c2ccccc2c2ccccc21`, the hERG blockade was -38.4% (active).

On to `O=C1c2ccccc2C(=O)N1CC1(C(=O)O)NCCS1(=O)=O` (configuration not stated), for which the hERG blockade was 4.44% (inactive).

On to `Cc1cc(Cl)nc2ccc(Cc3ccc4nc(Cl)cc(C)c4c3)cc12`, for which the hERG blockade was -16.7% (inactive).

For the compound `CN(CCc1ccccn1)c1ccc2c(c1)Cc1ccccc1-2`, the hERG blockade is 20.3% (active).

For `COc1cc2c3cc1Oc1cc(ccc1O)CC1c4c(cc(OC)c(O)c4Oc4ccc(cc4)CC3[N+](C)(C)CC2)CC[N+]1(C)C` (configuration not stated), the hERG blockade is 11.2% (inactive).

For the compound `c1ccc(CCNCc2ccco2)nc1`, the hERG blockade is -7.49% (inactive).

In the case of `COC(=O)c1cc(-c2ccc3ccccc3c2)[nH]c(=O)c1C#N`, the hERG blockade was 2.57% (inactive).

As for `CC(=O)Nc1ccc2c(c1)C(=Nc1ccc(C(=O)O)cc1)c1ccccc1-2`, the hERG blockade was 19.5% (inactive).

For the compound `Cc1ncn(-c2ccccc2O)c1C`, the hERG blockade is -3.27% (inactive).

`CC1(CCOCc2ccccc2)NC(=O)NC1=O` (configuration not stated): the hERG blockade was -3.15% (inactive).

As to `C=C(Br)CN(C)CC(=C)Br`, the hERG blockade is -27.2% (active).

Regarding `Nc1ccc(N=Nc2c(S(=O)(=O)O)cc3ccccc3c2S(=O)(=O)O)cc1`, the hERG blockade is 5.01% (inactive).

Take `O=C1C=C(Nc2nc(C(=O)O)cc(=O)[nH]2)c2ccccc2C1=O`: the hERG blockade is 2.16% (inactive).

As for `CCC(CS(=O)(=O)O)[N+](=O)[O-]` (configuration not stated), the hERG blockade is 1.33% (inactive).

With `Nc1nc(N)c2[nH]c(CNc3ccc(C(=O)O)cc3)nc2n1`, the hERG blockade was 16.1% (inactive).

Regarding `Nc1nc(C(=O)O)c(N=Nc2ccccc2)c(=O)[nH]1`, the hERG blockade is 33.3% (active).

Regarding `CN1CCCCC1CCN1c2ccccc2Sc2ccc(S(C)=O)cc21` (configuration not stated), the hERG blockade was 16.5% (inactive).

Turning to `O=C(O)c1cc(Cl)cc(Cc2cc(Cl)cc(C(=O)O)c2O)c1O`, the hERG blockade was 17.1% (inactive).

With `O=c1[nH]c2[nH]c(=S)[nH]c(=S)c2[nH]1`, the hERG blockade was 33.1% (active).

For the compound `O=C(O)CCC(=O)c1ccc[nH]1`, the hERG blockade is 1.12% (inactive).

With `O=C(O)CCn1cnc2c(=S)nc[nH]c21`, the hERG blockade was -35.8% (active).

`Cc1cc(Cl)ccc1OCC(=O)Oc1c(Cl)c(Cl)c(Cl)c(Cl)c1Cl`: the hERG blockade is -9.38% (inactive).

Regarding `NC1=C(O)C(=O)C(c2c[nH]c3ccc(OCc4ccccc4)cc23)O1` (configuration not stated), the hERG blockade was 12.8% (inactive).
